Reference: PubChem BioAssay (NCATS)
Results filed as inconclusive are left out. A call without a number means that no potency is given here. The source made the active and inactive calls. Calls follow the shape of the dose curve; as a rule, active = well fitted inhibition curve with a large enough effect; inconclusive = small, poorly fitted or top-dose-only effect; inactive = flat fitted curve, though single readings scatter.

What follows are molecules tested on CP265 (assay: qHTS profiling for inhibitors of Plasmodium falciparum proliferation (AID 504749; also: nearly all actives have a fitted effect of over 60% in size)). Details: P. falciparum in erythrocytes, SYBR Green DNA, 72 h; series mostly up to 28.7 µM.
Summary of the method: (§1)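 Each compound contacts P. falciparum-infected red blood cells for 72 h at 37 C; lysis buffer (Tris, EDTA, saponin, Triton X, SYBR Green I) is added and fluorescence measured next morning; values normalized to controls.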
Potency is read from the fitted curve at half-maximal effect.

| SMILES | Potency |
| --- | --- |
| CCCCC | inactive |
| CCCCC[C@H](O)/C=C/[C@@H]1[C@H]2C/C(=C/CCCC(=O)O)O[C@H]2C[C@H]1O | inactive |
| C[Si](C)(C)O[Si](C)(C)C | inactive |
| O.O.O.O.O.O.O.O=S(=O)([O-])[O-].[Co+2] | 11.2 µM (active) |
| Cc1c(C)c2c(c(C)c1OC(=O)CCC(=O)O)CC[C@@](C)(CCC[C@H](C)CCC[C@H](C)CCCC(C)C)O2 | inactive |
| CCOC(=O)c1c[nH]c2cc(OCC(C)C)c(OCC(C)C)cc2c1=O | 0.0891 µM (active) |

Each molecule was assayed on CP266 in the same assay as above. Details: P. falciparum in erythrocytes, SYBR Green DNA, 72 h; series mostly up to 28.7 µM.
Summary of the method: as §1

| SMILES | Potency |
| --- | --- |
| CCCCC[C@H](O)/C=C/[C@H]1[C@H](O)CC(=O)[C@@H]1C/C=C\CCCC(=O)O | inactive |
| O=C(CCCN1CCC(C(=O)c2ccc(F)cc2)CC1)c1ccc(F)cc1 | inactive |
| C(=C\c1ccncc1)/c1ccccc1 | inactive |
| O=C1N=C2SCCN2C(=O)C1Cc1ccc(Cl)cc1 (stereo not given) | inactive |
| CCCCCCCCCCCC(=O)N(CCO)CCO | inactive |
| Cc1nc(NS(=O)(=O)c2ccc(N)cc2)nc(C)c1Br | inactive |
| O=c1[nH]c(=O)n([C@H]2C[C@H](O)[C@@H](CO)O2)cc1/C=C/Br | inactive |
| CC12CCC(C[N+](C)(CCC[N+](C)(C)C)C1)C2(C)C (stereo not given) | inactive |
| Oc1cccc(O)c1O | inactive |
| CC(C)NCC(O)COc1ccccc1-n1cccc1 (stereo not given) | inactive |
| F[Si-2](F)(F)(F)(F)F | inactive |
| CN(Cc1ccccc1)Cc1ccccc1 | inactive |
| OCc1ccccc1 | inactive |
| O=[n+]1ccn([O-])c2ccccc21 | inactive |
| OCC(O)CO | inactive |
| CC(=O)NCCCS(=O)(=O)O | inactive |
| CCN(CC)CCOc1ccc2nc(N(C)C)sc2c1 | inactive |

| SMILES | Potency |
| --- | --- |
| Cc1cccc(Nc2ncccc2C(=O)O)c1C | inactive |
| CCCCC(CC)CCC(CC(C)C)OS(=O)(=O)O (stereo not given) | inactive |
| C[C@H](N)C(=O)N[C@@H](C)P(=O)(O)O | inactive |
| CC(=O)Nc1ccc(NC(=S)NC(=O)c2ccc(C(C)(C)C)cc2)cc1 | inactive |
| CN1CCc2c(c3ccccc3n2Cc2ccccc2)C1 | inactive |
| CO/N=C(\C(=O)N[C@@H]1C(=O)N2C(C(=O)[O-])=C(C[n+]3cccc4c3CCC4)CS[C@H]12)c1csc(N)n1 | inactive |
| Cc1cc(-c2ccc(N=Nc3ccc4c(S(=O)(=O)O)cc(S(=O)(=O)O)c(N)c4c3O)c(C)c2)ccc1N=Nc1ccc2c(S(=O)(=O)O)cc(S(=O)(=O)O)c(N)c2c1O | inactive |
| CCC(C(=O)NC(N)=O)c1ccccc1 (stereo not given) | inactive |
| CCc1ncnc2cc(OC)c(OC)cc12 | inactive |
| Cc1ncc(C[n+]2csc(CCO)c2C)c(N)n1 | inactive |
| O[C@@H]([C@H](O)[C@H](O)CBr)[C@H](O)CBr | inactive |
| O=[N+]([O-])c1c(Cl)cccc1-c1c[nH]cc1Cl | inactive |
| C[C@@](Cc1ccc(O)c(O)c1)(NN)C(=O)O | inactive |
| CC(=O)Oc1cc(C(F)(F)F)ccc1C(=O)O | inactive |
| CCCCC | inactive |
| O=P(O)(O)CP(=O)(O)O | inactive |
| CCCCC[C@H](O)/C=C/[C@@H]1[C@H]2C/C(=C/CCCC(=O)O)O[C@H]2C[C@H]1O | inactive |
